Drawing on PubChem BioAssay (NCATS), this text covers Potency for 23 compounds.

Results filed as inconclusive are left out. Unmarked numbers belong to inactive results. The source made the active and inactive calls. Calls follow the shape of the full dose curve.
Potency is read from the fitted curve at half-maximal effect.

A short description of one assay: Cell Viability - MRC5 (AID 434).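 Also: cells exposed to compound for 40 hours at 37 °C; potency reflects cytotoxicity seen as loss of intracellular ATP.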 The conditions noted are these: MRC5 lung fibroblast viability, qHTS. The method in brief: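 ATP luminescence read-out (CellTiter-Glo, 20 min RT) after 40 hr, 37 °C compound exposure of 1500 MRC5 cells/well. Data normalized to DMSO (basal) and 100 uM tamoxifen (100% inhibition); AC50 from standard Hill equation.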
(Quantitative high-throughput screening tests each substance at several concentrations.)
Regarding `Oc1ccc2cc(SSc3ccc4cc(O)ccc4c3)ccc2c1`, the Potency is 38.3 µM (active).
On the same count and under the same terms, under `c1ccc2c(c1)ccc1cc3c(ccc4ccccc43)cc12` stands above 92 µM; under `C/C=C1\C(=O)C[C@H]2[C@@H]3CCC4=CC(=O)CC[C@]4(C)[C@H]3CC[C@]12C`, above 92 µM.
On the same count and under the same terms, under `C=C(C)c1ccccc1` stands above 92 µM.
Same read-out and setting: then `Cc1ccc(S(=O)(=O)Oc2ccc(N=Nc3ccc(-c4ccc(N=Nc5c(O)ccc6cc(S(=O)(=O)O)cc(S(=O)(=O)O)c56)c(C)c4)cc3C)cc2)cc1`, with above 92 µM.

The next assay is described as follows: Cell Viability - SK-N-SH (AID 435).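 Also: compound exposure lasted 40 h at 37 °C.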 The conditions noted are these: SK-N-SH neuroblastoma cell viability qHTS. Summed up:
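Luminescent ATP signal served as the viability read-out after 40 hours of compound treatment of human neuroblastoma SK-N-SH cells. Concentration-response data, scaled between DMSO and 100 uM tamoxifen, gave AC50 values by standard Hill modeling.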
For `c1cc(OCC2CO2)cc(OCC2CO2)c1` (stereo unspecified), the Potency is 9.23 µM (active).
On the same count and under the same terms, under `Cc1cc(Nc2ccc(O)cc2)ccc1N` stands 87 µM (active); under `CN(C)c1ccc(C2(c3ccc(N(C)C)cc3)OC(=O)c3cc(N(C)C)ccc32)cc1`, above 92 µM.
The same measure, in the same setting: under `CO[C@H]1/C=C/O[C@@]2(C)Oc3c(C)c(O)c4c(O)c(c5c(c4c3C2=O)NC2(CCN(CC(C)C)CC2)N=5)=NC(=O)/C(C)=C\C=C\[C@H](C)[C@H](O)[C@@H](C)[C@@H](O)[C@@H](C)[C@H](OC(C)=O)[C@@H]1C` stands above 92 µM; under `O=C(OCC(COC(=O)c1ccccc1)(COC(=O)c1ccccc1)COC(=O)c1ccccc1)c1ccccc1`, above 92 µM; under `ClC1=C(Cl)C(Cl)(Cl)C(Cl)=C1Cl`, above 92 µM.
In the case of `CC(=O)Nc1ccc(C(=O)CCl)cc1`, the Potency was 15.6 µM (active).
The same measure, in the same setting: under `CC/C(=C(\c1ccccc1)c1ccc(OCCN(C)C)cc1)c1ccc(O)cc1` stands 34.3 µM (active); under `Nc1ccc2cc3ccccc3cc2c1`, above 92 µM; under `c1ccc2c(c1)-c1cccc3c1c-2cc1ccccc13`, above 92 µM.
Consider `O=C=Nc1ccc(Cc2ccc(N=C=O)cc2)cc1`, for which the Potency was above 92 µM.
Still for that read-out and setting: then `O=[N+]([O-])c1cc([N+](=O)[O-])c2ccc(S(=O)(=O)O)cc2c1O`, with above 92 µM.
Same read-out and setting: under `Cc1cc(O)c(C(C)(C)C)cc1Sc1cc(C(C)(C)C)c(O)cc1C` stands 23 µM (active).
Same read-out and setting: under `CCC(C)Nc1ccc(NC(C)CC)cc1` (stereo unspecified) stands 8.73 µM (active); under `CNc1ccc(O)cc1`, 23.5 µM (active).
As for `C=CC(=O)OCCOCCOC(=O)C=C`, the Potency was 22.7 µM (active).
Still for that read-out and setting: then `O=C1OC2(c3cc(Br)c(O)c(Br)c3Oc3c2cc(Br)c(O)c3Br)c2c(Cl)c(Cl)c(Cl)c(Cl)c21`, with above 92 µM; and `Oc1ccc2cc(SSc3ccc4cc(O)ccc4c3)ccc2c1`, with 42.5 µM (active); and `c1ccc2c(c1)ccc1cc3c(ccc4ccccc43)cc12`, with above 92 µM.
Same read-out and setting: under `C=C(C)c1ccccc1` stands above 92 µM; under `O=C1OC(O)C(C(Cl)Cl)=C1Cl` (stereo unspecified), 30.2 µM (active).
